Compound activity (PubChem)
KB-3-1 cytotox – qHTS assay for MDR1-selective chemotherapeutics: Primary screen using the parental adenocarcinoma cell KB-3-1; hit rate 1.4% among 400,000; AID 1347075, 2019; KB-3-1 viability, CellTiter-Glo ATP luminescence, 72 h; Potency, µM (doses to about 46.1 µM), most hits filed as cytotoxic; also: % is scaled to controls: 0 for no effect and ±100 for the full control effect; nearly all actives have a fitted effect of over 60% in size
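Luminescent ATP read-out (CellTiter-Glo) measures survival of drug-naive KB-3-1 cells after 72 h compound exposure at 37 °C. Titration series was screened from lowest to highest concentration, with DMSO vehicle plates as background controls.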
PINK1 expr mod – A Quantitative High throughput Screen to Identify Chemical Modulators of PINK1 Expression. hit rate 0.2% among 410,000. PINK1 immunofluorescence, high-content cytometry, 24 h. AID 624263, 2012. Potency, µM (highest dose often 76.6 µM), for the others: top-dose activation (PINK1 increase), most hits filed as activators; active = well fitted activation curve with a large enough effect; inconclusive = small, poorly fitted or top-dose-only effect; cell line not stated here; also: % of control where 0% means no effect; nearly all actives have a fitted effect of over 65% in size
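Readout is PINK1 immunofluorescence, quantified alongside mitochondrial, cell and nuclear markers by laser-scanning microplate cytometry. Cells from a stable line were exposed to compound titrations (5 concentrations) for 24 hours, with CCCP controls.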
SW480 rereplic – A quantitative high throughput screen for small molecules that induce DNA re-replication in SW480 colon adenocarcinoma cells; SW480 DNA re-replication, Hoechst DNA content imaging, 48 h; Potency, µM (highest dose often 46.1 µM), inactives show top-dose re-replication activation, hits mostly activators; hit rate 1.8% among 340,000; also: % of control where 0% means no effect; nearly all actives have a fitted effect of over 55% in size
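Image-based read-out: total Hoechst fluorescence of nuclei (405 nm excitation, 500-530 nm emission), with hits raising the fraction of high-intensity nuclei. SW480 colon cells incubated 48 hr with compounds at 37 C.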
ALOX12 inh – Primary qHTS assay for inhibitors of human arachidonate 12S-lipoxygenase (ALOX12): Round 2; Potency, µM (top dose mostly 108 µM), without a hit: top-dose activity change, negative = inhibition, hits mostly inhibitors; Polyunsaturated fatty acid lipoxygenase ALOX12 (Homo sapiens), P18054; purified 12hLO, xylenol orange hydroperoxide absorbance; hit rate 1.1% among 580,000; also: % is scaled to controls: 0 for no effect and ±100 for the full control effect
Target sequence (P18054 whole entry, looked up): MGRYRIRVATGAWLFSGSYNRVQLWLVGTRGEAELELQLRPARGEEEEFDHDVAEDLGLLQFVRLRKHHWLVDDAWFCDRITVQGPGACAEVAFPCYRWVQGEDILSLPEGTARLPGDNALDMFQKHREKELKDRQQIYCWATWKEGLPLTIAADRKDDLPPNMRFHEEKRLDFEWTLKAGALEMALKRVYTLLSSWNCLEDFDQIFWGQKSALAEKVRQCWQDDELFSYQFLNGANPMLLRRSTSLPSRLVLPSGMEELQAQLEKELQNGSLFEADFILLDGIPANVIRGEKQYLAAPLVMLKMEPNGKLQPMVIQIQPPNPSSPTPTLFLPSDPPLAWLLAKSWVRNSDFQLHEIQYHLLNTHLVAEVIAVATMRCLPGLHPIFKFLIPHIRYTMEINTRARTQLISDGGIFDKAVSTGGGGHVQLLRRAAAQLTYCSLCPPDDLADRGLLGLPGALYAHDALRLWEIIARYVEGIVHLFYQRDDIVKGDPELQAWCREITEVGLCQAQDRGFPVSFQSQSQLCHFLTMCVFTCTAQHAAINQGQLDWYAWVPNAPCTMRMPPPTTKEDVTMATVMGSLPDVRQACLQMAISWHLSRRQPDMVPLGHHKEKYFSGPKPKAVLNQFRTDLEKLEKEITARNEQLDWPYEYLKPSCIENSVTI
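Hydroperoxide product was detected by ferrous iron/xylenol orange as the 573 to 405 nm absorbance ratio. Arachidonic acid at 40 uM (final) was turned over for 30 min at room temperature by 150 nM human 12hLO, pH 7.0 Hepes buffer, after 15 min compound preincubation.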
MCF10A rerep – A quantitative high throughput screen for small molecules that induce DNA re-replication in MCF 10a normal breast cells; MCF 10A DNA re-replication, Hoechst nuclear intensity, 48 h; Potency, µM (highest dose often 46.1 µM), without a hit: at the top dose activity, positive = re-replication, hits mostly activators; hit rate 2.9% among 350,000; AID 624296, 2012; also: % of control where 0% means no effect; nearly all actives have a fitted effect of over 50% in size
KB-V1 MDR tox – qHTS assay for MDR1-selective chemotherapeutics: Primary screen using the drug-selected MDR subline cells KB-V1 | KB-V1 MDR cells viability, CellTiter-Glo, 72 h | Potency, µM (series often up to 46.1 µM), actives largely listed as cytotoxic | hit rate 3.4% among 400,000; also: % is scaled to controls: 0 for no effect and ±100 for the full control effect; nearly all actives have a fitted effect of over 60% in size
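KB-V1, DMEM (no phenol red) + 10% FBS; cpd pin-transferred, titration series; 72 h, 37 degrees C; CellTiter-Glo, luminescence. Data normalized, curve-fit.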
* hit, by the source's call; [ ] = remark or other dose. Compounds with a hit are over-represented: about 5.8% of the library has one in this group of screens. Unless noted, calls follow the shape of the dose curve; as a rule, active = well fitted curve in the direction sought with a large enough effect; inconclusive = small, poorly fitted or top-dose-only effect, or another doubt; inactive = no such curve, though single readings can be large; an effect the other way counts as inactive or inconclusive. Potency is read from the fitted curve at half-maximal effect.

What do the screens show for `O=C(NNc1cc(N2CCOCC2)nc(N2CCOCC2)n1)c1ccc(Cl)c(Cl)c1`?
KB-3-1 cytotox: inactive; PINK1 expr mod: inconclusive; SW480 rereplic: 107.4%; ALOX12 inh: -0.4%; MCF10A rerep: -44.1%; KB-V1 MDR tox: 11.6µM*

How did CC(C)NC(=O)COC(=O)c1cc(=O)[nH]c2ccccc12 do in these assays?
KB-3-1 cytotox: inactive; PINK1 expr mod: 3.1%[38.3 µM]; SW480 rereplic: -16.8%; ALOX12 inh: 2.2%; MCF10A rerep: -1.3%; KB-V1 MDR tox: inactive

Results for CN(Cc1ccccc1)S(=O)(=O)c1ccc(NC(=S)NC(=O)C2CCCC2)cc1 ?
KB-3-1 cytotox: 6.51µM*; PINK1 expr mod: -1.8%[38.3 µM]; SW480 rereplic: 3.26µM*; ALOX12 inh: inconclusive; MCF10A rerep: 14.6µM*; KB-V1 MDR tox: 4.11µM*

How did CN(C)c1cc(C(=O)NC(C2CC2)C2CC2)ccn1 do in these assays?
ALOX12 inh: 13.4%

Results for C=CC(=O)NC(NC(=O)C=C)c1ccc(Cl)cc1 ?
ALOX12 inh: 6.4%

Results for CS(=O)(=O)Nc1ccccc1CNC(=O)CCS(=O)(=O)C1CCCC1 ?
ALOX12 inh: -27.1%

How did Cc1ccc(C(=O)NNc2cc(N3CCCC3)nc(N3CCCC3)n2)cc1 do in these assays?
KB-3-1 cytotox: inactive; PINK1 expr mod: -0.1%; SW480 rereplic: 10.0%; MCF10A rerep: 18.9%; KB-V1 MDR tox: 1.46µM*

How did CCc1ccccc1NC(=S)NCCSc1ccc(Cl)cc1 do in these assays?
KB-3-1 cytotox: inconclusive; PINK1 expr mod: 25.2%; SW480 rereplic: -4.6%; ALOX12 inh: 50.1µM*; MCF10A rerep: 433.5%; KB-V1 MDR tox: inconclusive

How did S=c1nc(-c2ccco2)[nH][nH]1 do in these assays?
KB-3-1 cytotox: inactive; PINK1 expr mod: 0.9%; SW480 rereplic: -6.6%; ALOX12 inh: 6.31µM*; MCF10A rerep: 8.9%; KB-V1 MDR tox: inactive

What do the screens show for `CC1CCC[C@]2(CCc3cc4c5c(c(=O)oc4cc3O2)CCCC5)C1` (stereo partly specified)?
ALOX12 inh: -29.0%

Results for CCc1cccc(NC(=O)c2nc3ccccc3nc2N2CCCC2)c1 ?
ALOX12 inh: -3.3%

How did COc1cccc2c3cccc(OC)c3c3[nH]cnc3c12 do in these assays?
KB-3-1 cytotox: inconclusive; PINK1 expr mod: -6.4%; SW480 rereplic: inconclusive; ALOX12 inh: -8.2%; MCF10A rerep: 20.6µM*; KB-V1 MDR tox: inconclusive

How did COc1ccc(NC(=S)Nc2cccc([N+](=O)[O-])c2)cc1 do in these assays?
KB-3-1 cytotox: inactive; PINK1 expr mod: -1.1%; SW480 rereplic: -0.5%; ALOX12 inh: -23.4%; MCF10A rerep: 121.3%[0.0737 µM]; KB-V1 MDR tox: inactive

Results for COc1ccc(OC)c2nc3c(C(=O)NCCN(C)C)cccc3nc12 ?
KB-3-1 cytotox: inconclusive; PINK1 expr mod: -6.9%; SW480 rereplic: inconclusive; ALOX12 inh: -6.3%; MCF10A rerep: inconclusive; KB-V1 MDR tox: 20.6µM*

How did CN(CC(=O)N1CCN(Cc2ccccc2)CC(O)C1)C1CCCC1 (stereo unspecified) do in these assays?
ALOX12 inh: 17.3%
